Reference: PubChem BioAssay (NCATS)
Records with an inconclusive call do not appear. Entries that show only a call come without a potency. Calls of active or inactive are those of the source. The call rests on the fitted dose curve; in most records, active means well fitted curve in the direction sought with a large enough effect; inconclusive means small, poorly fitted or top-dose-only effect, or another doubt; inactive means no such curve, though single readings can be large; an effect the other way counts as inactive or inconclusive.

Assays:
[1] = Confirmation and Secondary Assay for Modulators of Hemoglobin Beta Chain Splicing at IVS2 654 locus (AID 910);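 further: per-well total GFP intensity by laser scanning cytometry after 2-day treatment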
Summary of the method: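 HeLa cells stably carrying EGFP interrupted by mutant beta-globin IVS2-654 intron (CMV-driven) were treated with compound for 2 days at 37C; corrected splicing was scored as total peak GFP intensity per well (488 nm excitation, 500-520 nm emission).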

[2] = test system: CP215; test: qHTS profiling for inhibitors of Plasmodium falciparum proliferation (AID 504749); further: nearly all actives have a fitted effect of over 60% in size; further: potency means the concentration at half of the fitted maximal effect; settings: P. falciparum in erythrocytes, SYBR Green DNA, 72 h; series mostly up to 28.7 µM
Summary of the method: (§1)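 P. falciparum-infected erythrocytes (0.3% parasitemia, 2.5% hematocrit final) were exposed to compounds for 72 h at 37 C in 5% CO2, then lysed with SYBR Green buffer overnight at room temperature; parasite DNA fluorescence was normalized to artemisinin and DMSO controls.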

[3] = test system: CP286; test: as above; settings: P. falciparum in erythrocytes, SYBR Green DNA, 72 h; series mostly up to 28.7 µM
Summary of the method: as §1

[4] = test system: GB4; test: as above; settings: P. falciparum in erythrocytes, SYBR Green DNA, 72 h; series mostly up to 28.7 µM
Summary of the method: as §1

[5] = test system: CP268; test: as above; settings: P. falciparum in erythrocytes, SYBR Green DNA, 72 h; series mostly up to 28.7 µM
Summary of the method: as §1

[6] = test system: CP291; test: as above; settings: P. falciparum in erythrocytes, SYBR Green DNA, 72 h; series mostly up to 28.7 µM
Summary of the method: as §1

[7] = test system: CP297; test: as above; settings: P. falciparum in erythrocytes, SYBR Green DNA, 72 h; series mostly up to 28.7 µM
Summary of the method: as §1

[8] = test system: CP305; test: as above; settings: P. falciparum in erythrocytes, SYBR Green DNA, 72 h; series mostly up to 28.7 µM
Summary of the method: as §1

[9] = test system: ECU; test: as above; settings: P. falciparum in erythrocytes, SYBR Green DNA, 72 h; series mostly up to 28.7 µM
Summary of the method: as §1

[10] = test system: TAB109; test: as above; settings: P. falciparum in erythrocytes, SYBR Green DNA, 72 h; series mostly up to 28.7 µM
Summary of the method: as §1

[11] = target: DNA dC->dU-editing enzyme APOBEC-3G (Homo sapiens) (UniProt Q9HC16); test: qHTS for inhibitors of Vif-A3G interactions: Validation (AID 588379)
Summary of the method: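 HeLa cells stably expressing Vif and A3G-eYFP, 700 cells/well, incubated overnight at 37 deg C, then exposed to compound overnight at 37 deg C. Inhibition of Vif-mediated degradation read as increased yellow fluorescence (Ex 488/Em 500-530) by laser-scanning cytometry.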

[12] = target: Pyruvate kinase (Leishmania mexicana) (UniProt Q27686); test: qHTS Validation Assay for Activators of Leishmania Mexicana Pyruvate Kinase (AID 959)
Summary of the method: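 qHTS eight-point titrations against 0.2 nM LmPYK (E451W) in imidazole buffer pH 7.2 with 0.5 mM PEP, 0.1 mM ADP; 1 h, room temperature. Readout: PKLight luminescence, normalized to neutral DMSO wells.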

[13] = qHTS Assay for Identification of Small Molecule Antagonists for Thrombopoietin (TPO) Signaling Pathway (AID 918); settings: TPO-dependent cell signaling reporter, antagonist mode; further: potency means the concentration at half of the fitted maximal effect; nearly all actives have a fitted effect of over 60% in size
Summary of the method: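 First, Ba/F3 reporter cells expressing human TPO receptor were held overnight without IL-3. Next, compound and 26 pM TPO were added. After 24 hrs incubation at 37 C, luciferase luminescence under the Glycoprotein IIb promoter was recorded.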

[14] = target: Pyruvate kinase PKM (Homo sapiens) (UniProt P14618); test: qHTS Assay for Inhibitors of Human Muscle Pyruvate Kinase (AID 958)
Summary of the method: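 Luminescence from a luciferase ATP-detection/stop reagent reported PKM2 activity. Reactions contained 0.1 nM purified human enzyme, 0.5 mM PEP, 0.1 mM ADP and 7 mM MgCl2 at pH 7.2, run 1 h at RT.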

Pyruvate kinase PKM (Homo sapiens), sequence (P14618 whole entry, looked up): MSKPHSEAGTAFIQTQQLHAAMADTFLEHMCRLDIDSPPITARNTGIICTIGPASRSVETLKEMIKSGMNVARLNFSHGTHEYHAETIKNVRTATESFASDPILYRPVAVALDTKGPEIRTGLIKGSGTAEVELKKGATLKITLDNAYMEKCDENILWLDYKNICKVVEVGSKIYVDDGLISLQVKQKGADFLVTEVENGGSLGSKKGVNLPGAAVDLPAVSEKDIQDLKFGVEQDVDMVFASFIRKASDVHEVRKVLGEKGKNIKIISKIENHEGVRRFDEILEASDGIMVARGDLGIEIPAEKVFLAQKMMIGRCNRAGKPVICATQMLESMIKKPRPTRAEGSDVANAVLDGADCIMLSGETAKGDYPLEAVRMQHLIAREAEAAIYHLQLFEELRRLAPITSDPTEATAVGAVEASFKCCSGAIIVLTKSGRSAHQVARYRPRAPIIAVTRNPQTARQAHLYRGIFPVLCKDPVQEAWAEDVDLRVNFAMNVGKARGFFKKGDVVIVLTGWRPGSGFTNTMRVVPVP
Pyruvate kinase (Leishmania mexicana), sequence (Q27686 2-499 E452W): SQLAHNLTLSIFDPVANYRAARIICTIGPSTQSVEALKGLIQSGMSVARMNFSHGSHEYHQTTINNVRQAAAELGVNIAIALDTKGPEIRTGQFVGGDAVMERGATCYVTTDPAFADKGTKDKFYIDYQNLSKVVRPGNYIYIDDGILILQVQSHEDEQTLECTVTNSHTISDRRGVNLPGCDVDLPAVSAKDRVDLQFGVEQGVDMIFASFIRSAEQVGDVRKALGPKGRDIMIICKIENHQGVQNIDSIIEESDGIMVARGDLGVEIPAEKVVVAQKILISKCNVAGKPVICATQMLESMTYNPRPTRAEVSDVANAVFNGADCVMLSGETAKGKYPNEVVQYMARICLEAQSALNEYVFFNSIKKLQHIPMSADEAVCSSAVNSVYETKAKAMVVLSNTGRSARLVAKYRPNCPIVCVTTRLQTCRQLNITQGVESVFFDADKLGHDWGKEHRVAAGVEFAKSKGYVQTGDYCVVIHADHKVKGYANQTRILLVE
DNA dC->dU-editing enzyme APOBEC-3G (Homo sapiens), sequence (Q9HC16 whole entry, looked up): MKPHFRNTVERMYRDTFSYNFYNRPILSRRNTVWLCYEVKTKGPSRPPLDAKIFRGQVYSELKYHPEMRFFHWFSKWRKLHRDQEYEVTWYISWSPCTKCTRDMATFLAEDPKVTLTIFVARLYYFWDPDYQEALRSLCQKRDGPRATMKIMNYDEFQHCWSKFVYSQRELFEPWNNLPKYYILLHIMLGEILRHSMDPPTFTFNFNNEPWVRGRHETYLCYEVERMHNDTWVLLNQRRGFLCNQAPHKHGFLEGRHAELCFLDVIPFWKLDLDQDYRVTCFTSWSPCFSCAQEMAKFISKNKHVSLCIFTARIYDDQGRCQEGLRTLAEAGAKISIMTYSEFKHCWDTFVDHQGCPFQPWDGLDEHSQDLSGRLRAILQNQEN

Cc1cccc(CNc2nc(-c3cccnc3)nc3ccccc23)c1
outcome [1]: inactive

OC[C@H](S)CS
Potency [2]: inactive
Potency [3]: 3.16 µM (active)

CCc1ccc2c(c1)N(C[C@H](C)CN(C)C)c1ccccc1S2
Potency [4]: 7.57 µM (active)

N[C@H](COP(=O)(O)O)C(=O)O
Potency [2]: inactive
Potency [5]: inactive
Potency [3]: inactive
Potency [6]: inactive
Potency [7]: inactive
Potency [8]: inactive
Potency [9]: inactive
Potency [4]: inactive
Potency [10]: inactive

C(=C/c1ccccc1)/CN1CCN(C(c2ccccc2)c2ccccc2)CC1
Potency [5]: inactive
Potency [8]: inactive
Potency [9]: inactive
Potency [10]: inactive

C[N+]1(C)[C@@H]2CC(OC(=O)[C@@H](CO)c3ccccc3)C[C@@H]1[C@H]1O[C@H]12 (some centres not stated)
Potency [5]: inactive
Potency [3]: inactive
Potency [6]: inactive
Potency [7]: inactive
Potency [8]: inactive
Potency [9]: inactive
Potency [4]: inactive
Potency [10]: inactive

CC(=O)N1CCN(c2ccc(OC[C@@H]3CO[C@@](Cn4ccnc4)(c4ccc(Cl)cc4Cl)O3)cc2)CC1
Potency [6]: inactive
Potency [7]: inactive

COc1cc2nc(N(C)CCCNC(=O)[C@@H]3CCCO3)nc(N)c2cc1OC
Potency [5]: inactive
Potency [3]: inactive
Potency [6]: inactive
Potency [7]: inactive
Potency [8]: inactive
Potency [9]: inactive
Potency [4]: inactive
Potency [10]: inactive

Oc1ccc([C@@H]2CNCCc3c2cc(O)c(O)c3Cl)cc1
outcome [11]: inactive

N.N.N.N.N.N.N.N.N.N.N.N.N.N.O.O.[Ru].[Ru].[Ru]
Potency [12]: inactive

CSC(N)=NCCC[C@@H](N)C(=O)O
Potency [13]: 3.16 µM (active)

O=C1O/C(=C\Br)CC[C@@H]1c1cccc2ccccc12
Potency [13]: 10 µM (active)
outcome [14]: inactive

N=c1ccn2c(n1)O[C@@H]1[C@@H](O)[C@H](CO)O[C@H]12
outcome [1]: inactive

Oc1ccc([C@@H]2CNCc3sccc32)cc1O
Potency [13]: 12.6 µM (active)
